# Assay outcomes (PubChem BioAssay)
# L major viab – Leishmania major promastigote growth inhibition | Leishmania major promastigotes, resazurin fluorescence viability | inhibition, % at 10 µM | hit rate 9% among 200,000 | AID 1063; in the data active = inhibition above about 50%;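 also: promastigotes grown with compound for 44 hours at 28 °C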
# CHOP inh – blocks CHOP induction under ER stress; hit rate 3.8% among 220,000; AID 2732; CHO-K1 CHOP-promoter luciferase, tunicamycin-induced, 15-18 h; inhibition, % at 10 µM;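 active = compounds that reduced the stress-induced luciferase reporter signal by more than about 70% of percent inhibition, limit read from the data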;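 also: 0% = tunicamycin plus vehicle and 100% = wells without tunicamycin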
# RAM inhibit – blocks the yeast RAM network; S. cerevisiae dse1pr::URA3 reporter, 5-FOA growth OD615, 2 d; analog-sensitive cbk1-as2 kinase mutant strain; hit rate 1.8% among 190,000; inhibition, % at 50 µM; AID 868;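 active = inhibition above a set limit, 3 SD over mean compound inhibition, cut at about 8.4% in these data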;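 also: 0% = DMSO-only wells with no growth and 100% = 10 µM 1-NA-PP1 full growth; inhibition rescues growth on 5-FOA so higher OD means more RAM inhibition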
# WT yeast gro inh – growth inhibition of WT yeast, mitochondrial fusion screen; mitochondrial fusion phenotypic screen, WT strain; inhibition, % at 10 µM; hit rate 2.1% among 190,000; AID 1362; in the data active = inhibition above about 58%; tested in S. cerevisiae
# RAM efflux-def – restores 5-FOA growth of efflux-deficient yeast; shares compounds with RAM inhibit; S. cerevisiae efflux-deficient reporter strain, 5-FOA growth OD615, 2 days; max inhibition, %; 1,200 tested, under 10 active; call rule not given here;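 also: plate controls were vehicle for no effect and reference inhibitor for full effect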
# * marks the source's active call; other numbers are inactive results; x = no result shown. In the library only some 13% were active in any assay of this set; here they are far more common.
SMILES,L major viab,CHOP inh,RAM inhibit,WT yeast gro inh,RAM efflux-def
O=C(Nc1ccc2c(c1)C(=O)OC2)c1ccc(F)cc1F,x,-2.1,x,x,x
CCSC1=N/C(=C\c2ccc(-c3ccccc3[N+](=O)[O-])o2)C(=O)S1,-7.4,67.6,14.2*,-7.2,2.9
Cc1oc(=O)c(NC(=O)c2ccccc2)cc1C(=O)c1ccccc1,4.8,-7.6,-0.2,-28.8,x
CCCCCCOC(=O)CCc1c(C)nc(N)[nH]c1=O,0.4,33.5,2.4,12.7,x
COc1ccc(OC)c(/C=C/C(=O)OCC(=O)Nc2cccc(Oc3ccccc3)c2)c1,-6.2,-2.8,13.5*,0.2,3.0
C(=C\c1nccc2c1[nH]c1ccccc12)/c1ccccc1,x,3.9,x,x,x
N#C/C(=C\Nc1ccccc1SC(F)(F)F)c1nc(-c2ccccc2)cs1,-3.7,25.3,11.5*,-27.0,2.8
COc1cc(NC(=O)COC(=O)Cc2ccc(-c3ccccc3)cc2)cc(OC)c1,25.5,14.6,16.8*,45.0,3.7
CCCCOc1ccccc1NC(=O)c1scc2c1OCCO2,5.8,39.4,12.6*,22.7,4.8
CCOc1ccc(-c2nnc3ccc(SCc4ccc(C(=O)OC)o4)nn23)cc1,14.0,30.5,11.9*,-7.5,1.1
Cc1cc2c(C)ccc(C)c2nc1SCC(=O)c1cccs1,-5.9,10.9,13.5*,3.8,1.5
C=CCC(O)(CC=C)C(C)N (stereo unspecified),-4.6,4.1,2.0,-13.2,x
CCCOc1ccc(-c2nc(OCC)c3ccccc3n2)cc1,-3.4,42.2,12.6*,60.0*,2.7
Cc1ccc(Cl)cc1N1CCN(S(=O)(=O)c2ccc3[nH]c(=O)c(=O)[nH]c3c2)CC1,-1.8,-4.1,12.2*,-2.4,2.3
O=C(Cc1ccc(Br)cc1)NCCc1ccc(Cl)cc1Cl,-4.7,18.5,2.0,7.1,x
CC(=O)N1N=C(c2ccccc2OC(=O)/C=C/c2ccccc2)CC1c1ccccc1 (stereo unspecified),x,-0.9,x,x,x
COc1cccc(/C=C/C(=O)OCC(=O)Nc2ccccc2Sc2ccccc2)c1,-1.6,13.5,24.1*,27.7,5.6
CC1CC(C)(C)OC(C[N+]2(C)CCCCC2)O1 (stereo unspecified),x,15.1,x,x,x
CC(=O)N1N=C(c2ccncc2)CC1c1ccccc1O (stereo unspecified),-9.9,-7.8,3.5,-5.7,x
O=C(Nc1ccc(-c2nc3ccccc3s2)cc1)c1cc(-n2cnnc2)ccc1Cl,6.6,45.9,15.5*,-10.5,4.9
COC(=O)c1ccc(Cl)cc1NC(=O)/C=C/c1ccc(C)o1,29.6,-14.2,13.3*,-11.3,4.2
Cc1cc(SC(C)C(=O)Nc2ncc(Cl)cc2Cl)nc2ccccc12 (stereo unspecified),9.9,16.3,12.4*,10.2,1.9
Cc1ccc(/C=C/C(=O)OCC(=O)Nc2ccccc2Sc2ccccc2)cc1,33.3,25.1,19.4*,47.3,6.5
O=C(O)CCC(=O)NN1C(=O)c2ccccc2NC1c1ccc(F)cc1 (stereo unspecified),x,-7.1,x,x,x
CCOC(=O)n1c(=O)[nH]c2ccc(Br)cc21,-2.6,15.0,0.4,-3.0,x
SMILES,L major viab,CHOP inh,RAM inhibit,WT yeast gro inh,RAM efflux-def
COc1cc(NC(=O)CN(C)C2CCCCC2)c(C)cc1[N+](=O)[O-],3.0,24.2,1.6,11.4,x
CCn1c(NC(=O)c2ccccc2F)c(-c2cccs2)c(=O)c2ccccc21,x,8.7,x,x,x
Cc1nc(-c2cccc(NS(C)(=O)=O)c2)cs1,-7.5,-35.1,1.7,-4.9,x
COc1cccc(CNC(=O)CNC(=S)N(Cc2ccccc2)Cc2ccccc2F)c1,25.3,30.4,12.3*,71.6*,2.0
O=C(NCc1ccccc1)c1cccc(COc2ccc3c(c2)CCC3)c1,6.5,56.4,11.8*,24.8,7.3
COc1cc(-c2cc(C(=O)Nc3ccc(S(=O)(=O)NCc4ccco4)cc3)c3ccccc3n2)cc(OC)c1OC,75.8*,78.7*,12.9*,-22.7,4.5
CC(=O)c1cc(CN2CCN(CCC(C)C)C(CCO)C2)cs1 (stereo unspecified),x,13.7,x,x,x
O=C(CNC(=S)N(Cc1ccccc1)Cc1ccccc1F)NCc1ccc(Cl)cc1,7.5,78.2*,16.4*,81.2*,2.1
COc1cccc(OCCNc2cc(N3CCOCC3)ccc2[N+](=O)[O-])c1,4.4,8.6,11.7*,16.0,1.1
Cc1ccc(NS(=O)(=O)c2ccc(C3CCCCC3)cc2)cc1,12.6,95.2*,13.5*,80.2*,5.1
Cc1ccccc1OCc1nc(-c2cccnc2)no1,3.4,2.9,0.8,-0.1,x
O=C(Cn1cc(C(F)(F)F)cc(Cl)c1=O)NCCc1ccccc1,-1.9,-0.6,2.1,16.7,x
CC1CCCCC1NC(=O)COC(=O)CNC(=O)c1cccc(F)c1 (stereo unspecified),-2.1,5.6,1.7,-17.4,x
CCCCCCNc1nc(Cl)nc(NC(C)(C)CO)n1,x,7.6,x,x,x
CSc1ccc(Cl)c(C(=O)NCCOc2cc(C)ccc2C(C)C)c1,2.0,43.2,12.8*,61.8*,2.4
COc1cc(OC)cc(-c2nnc(SCc3cccc(C(=O)O)c3)o2)c1,-8.9,40.4,14.0*,-11.1,2.5
CC(=O)Nc1ccc(C(=O)OCC(=O)Nc2ccccc2F)cc1,-2.9,8.7,-0.9,-4.1,x
CCCOc1ccc(/C=C2\SC(=S)N(CC3CCCO3)C2=O)cc1 (stereo unspecified),66.0*,15.1,16.6*,17.5,6.8
Cc1ccc(-c2nnn(CC(=O)Nc3nnc(C(C)C)s3)n2)cc1,-4.7,25.0,2.4,-7.1,x
Cc1ccc(-c2noc(-c3ccoc3C)n2)cc1,-4.6,51.0,-0.1,-13.0,x
CCc1ccccc1NS(=O)(=O)c1ccc2[nH]cc(C(=O)NCC3CCCO3)c(=O)c2c1 (stereo unspecified),5.9,-7.1,3.8,-19.2,x
CON/C=C(\C=Nc1ccc(C(F)(F)F)cc1)c1ncc(C(F)(F)F)cc1Cl,-2.0,24.0,13.3*,2.6,1.9
CCOC(=O)c1c(C)[nH]c(C)c1C(=O)COC(=O)/C=C/c1ccc(Cl)cc1,4.3,52.2,12.0*,73.6*,1.2
CCOc1ccc(S(=O)(=O)NC(Cc2cnc[nH]2)C(=O)O)cc1 (stereo unspecified),2.9,4.6,-0.2,-2.2,x
CCCCCCCCCC(=O)NNC(=O)c1c(O)c2ccccc2n(CCC)c1=O,5.0,35.5,4.9,-1.8,x
Cc1ccc(-n2c(O)c(/C=N/c3ncn[nH]3)c3ccccc3c2=O)cc1,-2.0,33.9,11.8*,-6.1,2.3
O=C(CN1CCCCC1)Nc1ccccc1NC(=O)CN1CCCCC1,-3.3,30.6,1.5,-4.4,x
